Experimental data reported in PubChem BioAssay (NCI).
About 83,000 compounds went through this panel and 20% of them were active in at least one assay; those are over-represented in the sample as a whole.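 The endpoint reported here, percent growth, reads 100 for growth as untreated, 0 for no net growth and -100 for all cells dead.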 Values without a mark were called inactive. Calls of active or inactive are those of the source. Rule for the calls: active = growth percent below 10; inactive = the rest.

Tests used:
Test in all cases: NCI-60 one-dose screen, 48 h (100 = growth as untreated, 0 = no growth, -100 = all killed)
Details in all cases: 10 µM unless noted
DU-145 prostate = test system: DU-145 prostate
K-562 leukemia = test system: K-562 leukemia
MALME-3M melanoma = test system: MALME-3M melanoma
MDA-MB-231 breast = test system: MDA-MB-231 breast
RXF 393 renal = test system: RXF 393 renal
SF-268 CNS = test system: SF-268 CNS
SF-295 CNS = test system: SF-295 CNS
SF-539 CNS = test system: SF-539 CNS
UACC-257 melanoma = test system: UACC-257 melanoma
M14 melanoma = test system: M14 melanoma

| Compound | growth (DU-145 prostate) | growth (K-562 leukemia) | growth (MALME-3M melanoma) | growth (MDA-MB-231 breast) | growth (RXF 393 renal) | growth (SF-268 CNS) | growth (SF-295 CNS) | growth (SF-539 CNS) | growth (UACC-257 melanoma) | growth (M14 melanoma) |
| --- | --- | --- | --- | --- | --- | --- | --- | --- | --- | --- |
| CN(C)CCOc1nc2c3cc([N+](=O)[O-])ccc3nn2c2ccccc12 | 32.2% | 26.3% | 52.4% | 66.4% | 24.3% | 56.6% | 9.28% (active) | 51.6% | 78.9% | 47.3% |
| CCOC(=O)CC1CSC(N/N=C/c2ccc(O)cc2)=N1 (centres undefined) | 106% | 99.4% | 97% | 113% | 111% | 96.2% | 99.1% | 95.3% | 108% | 92% |
| O=C(CSc1nc(-c2ccccc2)cn1-c1ccc(Cl)cc1)c1ccc([N+](=O)[O-])cc1 | 93.2% | 76.7% | 103% | 81.8% | 71.2% | -86.7% (active) | 95.4% | 92.4% | 97.9% | 82% |
| Cc1c(CC(=O)Nc2ccccc2)nnn1-c1ccccc1 | 115% | 101% | 106% | 118% | 120% | 104% | 109% | 100% | 104% | 108% |
| CC1OC(C(=O)N2CCN(CCO)CC2)CC1COC1CCCCC1 (centres undefined) | 105% [50 µM] | 91.6% [50 µM] | 88.2% [50 µM] | 94.5% [50 µM] | 102% [50 µM] | 97.2% [50 µM] | 102% [50 µM] | 97.8% [50 µM] | 98% [50 µM] | 100% [50 µM] |
| CN(C)C(=S)NN=C(c1ccccn1)c1ccccn1 | -18.9% (active) | 7.91% (active) | -6.46% (active) | 40.3% | 6.64% (active) | 24.6% | 21.5% | -48.2% (active) | 35.9% | 17.2% |
| CC/C(=C(/c1ccc(Cl)cc1)c1ccc(OCCCN(C)C)cc1)c1ccc(OC)cc1 | 85.7% | -27.4% (active) | 74.1% | 76.3% | 53.1% | 84.2% | 88.5% | 82.8% | 84.7% |  |
| CC/C(=C(/c1ccc(Cl)cc1)c1ccc(OCCN2CCCC2)cc1)c1ccccc1 | 80.4% | 4.31% (active) | 68.8% | 73.6% | 55.2% | 73.3% | 79% | 74.8% | 74% | 37.1% |
| C=C(C[n+]1ccccc1)[C@@H]1CC[C@]2(C(=O)OC)CC[C@]3(C)[C@H](CC[C@@H]4[C@@]5(C)CCC(=O)C(C)(C)[C@@H]5CC[C@]43C)[C@@H]12 | 101% | 57.8% | 75.2% | 85.9% | 99% | 90.3% | 103% | 93.7% | 53.4% | 87% |
| COc1ccc(Nc2nccc(Nc3ccc4[nH]ncc4c3)n2)cc1 | 32% | 4.96% (active) | 76.1% | 48.6% | 31.8% | 47% | 47.7% | 68.8% | 46.2% | 33% |
| COc1ccccc1NC(=O)n1c(=O)cc(C)c2ccc(O)cc21 | 113% | 117% | 106% | 106% | 94.8% | 106% | 101% | 106% | 111% | 113% |
| CCCS(=O)(=O)Nc1cccc(Nc2ncnc3cc(NC(=O)CCl)ccc23)c1Cl | -92.8% (active) | 0% (active) | -79.2% (active) | -72.5% (active) | -87.3% (active) | -55.9% (active) | -80.5% (active) | -85% (active) | 10.3% | -43.5% (active) |
| O=C(O)/C=C/c1cn(-c2ccccc2)nc1-c1ccc(F)cc1 | 115% | 100% | 105% | 95% | 113% | 83.7% | 87.7% | 92.6% | 80.7% | 90% |
| O=c1[nH]c(CN2CCN(c3ccccc3)CC2)nc2c(Br)cc(Br)cc12 | 114% | 97.6% | 109% | 115% | 101% | 108% | 91.8% | 111% | 96.2% | 113% |
